# Results as given in PubChem BioAssay.
# Experiment: small-molecule microarray binders of probe aDKK1, primary screen, biochemical, biotinylated probe, 635/667 nm fluorescence (AID 1099);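 also: score merges 667nm spot fluorescence with signal to noise across triplicate slides; reference of the scale not given here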
# Settings: higher = more signal
row,SMILES,composite z-score
1,CCOC(=O)C1=CCC(c2ccc(C)cc2)N(S(=O)(=O)c2ccc(C)cc2)C1 (stereo not given),0.524
2,CN(C)CCCNC(=O)[C@@]1(c2ccc([N+](=O)[O-])cc2)CC(=O)N(C2CCCCC2)[C@@H]1c1ccc(CO)cc1,0.0157
3,CC(=O)N1Cc2ccccc2C[C@@]2(COC(c3ccc(OCCCO)cc3)=N2)C1=O,1.18
4,COCCOC(=O)N1C(=O)[C@@]2(c3cc(C#CC4=CCCCC4)ccc31)[C@H](C(=O)Nc1nc3ccccc3s1)[C@H]1C(=O)O[C@H](c3ccccc3)[C@H](c3ccccc3)N1[C@@H]2c1ccc(OCCO)cc1,-0.0057
5,C=CC[C@]1(C(=O)N2CCCCC2)N=C(c2ccc(OCCCO)cc2)O[C@H]1c1ccccc1,1.16
6,O=C1NCC(=O)N2[C@@H]1C[C@@H](C(=O)O)[C@H]2c1cccc(OCCO)c1,3.06
7,O=C1O[C@H](c2ccccc2)[C@H](c2ccccc2)N2[C@H]1[C@@H](C(=O)O)[C@]1(C(=O)Nc3ccc(C#CCCO)cc31)[C@H]2c1ccc(O)cc1,1.13
8,C=CCOC(=O)[C@H]1[C@@H]2C(=O)O[C@@H](c3ccccc3)[C@@H](c3ccccc3)N2[C@@H](c2ccc(OCCOC(=O)[C@@H]3C[C@@H]4C(=O)N[C@@H](CCCCN(C)C)C(=O)N4[C@@H]3c3ccc(O)cc3)cc2)[C@]12C(=O)Nc1ccc(I)cc12,0.26
9,CC(C)(C)OC(=O)CC[C@]12N=C(c3ccc(OCCCO)cc3)O[C@H]1c1ccccc1N(CCS(=O)(=O)c1ccccc1)C2=O,0.438
10,CN(C)C(=O)[C@@]1(Cc2ccccc2CN=[N+]=[N-])N=C(c2ccc(OCCCO)cc2)O[C@H]1c1ccccc1,-0.274
11,COc1cc2c(cc1OC)CN(C(=O)[C@H]1[C@@H]3C(=O)O[C@@H](c4ccccc4)[C@@H](c4ccccc4)N3[C@@H](c3ccc(O)cc3)[C@]13C(=O)Nc1ccc(C#CC4=CCCCC4)cc13)CC2,0.817
12,CN1C(=O)C2C=CC(C(O)c3cc(C(F)(F)F)cc(C(F)(F)F)c3)N(N3CCCCC3)C2C1=O (stereo not given),0.853
13,COCC(=C=CC[C@H](O)c1ccccc1OCCO)C[C@H](O)c1cc(Cl)cc(Cl)c1O,-0.141
14,CCCN1C(=O)[C@]2(CCS(=O)(=O)c3ccccc3)N=C(c3ccc(OCCCO)cc3)O[C@@H]2c2ccccc21,0.0947
15,COc1cc2c(cc1OC)CN(C(=O)[C@H]1[C@@H]3C(=O)O[C@@H](c4ccccc4)[C@@H](c4ccccc4)N3[C@@H](c3ccc(O)cc3)[C@]13C(=O)Nc1ccc(C#CCNC(N)=O)cc13)CC2,-0.0741
16,CN(C)CCCNC(=O)[C@@]1(C)c2ccccc2C(=O)N(Cc2cc(F)cc(C(F)(F)F)c2)[C@H]1c1ccc(CO)cc1,-0.226
17,O=C1C2C=CC(C(O)C3CCCCC3)N(Nc3ccc([N+](=O)[O-])cc3)C2C(=O)N1c1ccccc1 (stereo not given),-0.236
18,O=C1OCCC/C=C\[C@H]2OC34C=CCN(c5ccc6ccccc6c5)C(=O)[C@H]3N(CCCCCCO)C(=O)[C@@H]4C12 (stereo not given in full),-0.234

row,SMILES,composite z-score
1,COCCOC(=O)N1C(=O)[C@@]2(c3cc(C#CCNC(N)=O)ccc31)[C@H](C(=O)NC[C@H](O)c1ccccc1)[C@H]1C(=O)O[C@H](c3ccccc3)[C@H](c3ccccc3)N1[C@@H]2c1ccccc1OCCO,-0.547
2,CC(C)(C)OC(=O)CC[C@@]12N=C(c3ccc(OCCCO)cc3)O[C@@H]1c1ccccc1N(CCS(=O)(=O)c1ccccc1)C2=O,0.512
3,COC(=O)[C@@]1(Cc2ccc(F)cc2)[C@H]2c3cc(C(=O)N4CCCC4)n(Cc4cc(C)n(C)n4)c3C[C@H]2CN1C(=O)c1ccccc1,1.01
4,COC(=O)c1c(CC[C@@H](CO)NC(=O)N2CCC[C@H]2Cn2cc(-c3ccccn3)nn2)oc(C(C)=O)c1C(=O)OC,-0.238
5,CCOC(=O)[C@H]1CC=C2CC1C(=O)N1CCC[C@@H]1[C@@H]2O[Si](C)(C)C(C)(C)C (stereo not given in full),-0.539
6,C=CCC(OC(C)=O)[C@@H]1[C@@H](N(Cc2ccc(-c3ccccc3)cc2)C(=O)Cc2ccc(F)cc2)c2cc(OCCCO)ccc2N1C(=O)c1ccc(-c2ccccc2)cc1 (stereo not given in full),-0.0501
7,CCOC(=O)C[C@H]1[C@H](OC(=O)Cc2ccc3c(c2)OCO3)[C@@H](NC(=O)c2ccc(-c3ccccc3)cc2)c2cc(OCCCO)ccc2N1C(=O)c1ccc2ccccc2n1,-0.319
8,COCCCNC(=O)[C@@]1(Cc2ccccc2)N=C(c2ccc(OCCCO)cc2)O[C@H]1c1ccccc1,1.22
9,NC(=O)[C@@H]1[C@H]2C(=O)O[C@H](c3ccccc3)[C@H](c3ccccc3)N2[C@H](c2ccc(O)cc2)[C@@]12C(=O)Nc1ccc(C#CC3(O)CCCCCC3)cc12,-0.127
10,COc1cc2c(cc1O)C(C1CC1)N(Cc1cc3c(cc1Br)OCO3)CC2 (stereo not given),-0.197
11,CCCCCC1=C2CNC(CCC)(C(=O)OC)C=C2C(C)C1=O (stereo not given),0.719
12,COc1ccc(C(O)C2C=CC3C(=O)NC(=O)C3N2Nc2ccccn2)c2ccccc12 (stereo not given),0.046
13,COC(=O)C(CC#Cc1ccc2c(c1)[C@]1(C(=O)N2)[C@H](C(=O)O)[C@H]2C(=O)O[C@H](c3ccccc3)[C@H](c3ccccc3)N2[C@@H]1c1ccc(O)cc1)C(=O)OC,-0.0082
14,CC1(C)[C@@H]2CC(C(O)C3C=CC4C(=O)N(c5ccccc5)C(=O)C4N3Nc3ccccc3)=C[C@H]1C2 (stereo not given in full),0.592
15,COc1ccc([Si](C)(C)[C@H]2[C@H](CCn3cc([C@H](O)c4ccccc4)nn3)O[C@@]3(C(=O)N(Cc4cccc(N5CCOC5=O)c4)c4ccccc43)[C@@H]2C)cc1,0.0739
16,COc1cc2c(cc1O)C=[N+](Cc1cccc(OC(F)(F)F)c1)CC2,-0.084
17,COC(=O)[C@@]1(Cc2ccc(OC)cc2)[C@H]2c3cc(C(=O)N(C)C)n(CCN4CNCC4=O)c3C[C@H]2CN1C(=O)c1ccccc1,-0.218
